Data from the supplement of paper PMC11732987, “Enantioselective OTUD7B fragment discovery through chemoproteomics screening and high-throughput optimisation” (Communications Chemistry, 2025).
A number with no mark means an inactive call.

Assays:
Test in all cases: log2 ratio of Biotin-Ahx-Ub-VS probe labelling (fragment/DMSO); higher = less target engagement (more negative = stronger competition), active = hit call of the paper (q ≤ 0.05, log2 ratio ≤ -1)
Details in all cases: compound concentration: 200 uM; treatment time: 3 h
UniProt O00507 = biological target: UniProt O00507
Summary of the method: (§1)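 HEK293T lysate (495 µg per sample, in Tris/CHAPS/IGEPAL buffer with protease inhibitors) was treated in triplicate with fragment at 200 µM or with DMSO for 3 h. It was then treated with Biotin-Ahx-Ub-VS (0.5 µM final) for 1 h. Labelled DUBs were NeutrAvidin-enriched, digested with LysC and trypsin, and run by diaPASEF LC-MS/MS. Spectronaut label-free quantities were global-median-normalised. Values are average log2 ratios fragment/DMSO by unpaired t-test, using proteins with ≥2 unique peptides.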

UniProt P51784 = biological target: UniProt P51784
Summary of the method: as §1

UniProt Q5T2D3 = biological target: T1, UniProt Q5T2D3
T1 sequence (whole entry): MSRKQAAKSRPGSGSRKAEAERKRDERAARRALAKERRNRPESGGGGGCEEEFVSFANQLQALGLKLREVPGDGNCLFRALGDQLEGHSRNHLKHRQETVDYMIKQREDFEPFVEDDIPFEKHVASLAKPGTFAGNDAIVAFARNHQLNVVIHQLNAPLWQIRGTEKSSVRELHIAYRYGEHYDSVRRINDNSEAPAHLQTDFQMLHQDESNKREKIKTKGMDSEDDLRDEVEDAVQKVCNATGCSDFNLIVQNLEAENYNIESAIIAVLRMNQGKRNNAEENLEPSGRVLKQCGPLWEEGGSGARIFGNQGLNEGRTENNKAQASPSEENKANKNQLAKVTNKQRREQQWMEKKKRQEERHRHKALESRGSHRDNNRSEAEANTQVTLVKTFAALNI
Summary of the method: as §1

UniProt Q8TE49 = biological target: T2, UniProt Q8TE49
T2 sequence (whole entry): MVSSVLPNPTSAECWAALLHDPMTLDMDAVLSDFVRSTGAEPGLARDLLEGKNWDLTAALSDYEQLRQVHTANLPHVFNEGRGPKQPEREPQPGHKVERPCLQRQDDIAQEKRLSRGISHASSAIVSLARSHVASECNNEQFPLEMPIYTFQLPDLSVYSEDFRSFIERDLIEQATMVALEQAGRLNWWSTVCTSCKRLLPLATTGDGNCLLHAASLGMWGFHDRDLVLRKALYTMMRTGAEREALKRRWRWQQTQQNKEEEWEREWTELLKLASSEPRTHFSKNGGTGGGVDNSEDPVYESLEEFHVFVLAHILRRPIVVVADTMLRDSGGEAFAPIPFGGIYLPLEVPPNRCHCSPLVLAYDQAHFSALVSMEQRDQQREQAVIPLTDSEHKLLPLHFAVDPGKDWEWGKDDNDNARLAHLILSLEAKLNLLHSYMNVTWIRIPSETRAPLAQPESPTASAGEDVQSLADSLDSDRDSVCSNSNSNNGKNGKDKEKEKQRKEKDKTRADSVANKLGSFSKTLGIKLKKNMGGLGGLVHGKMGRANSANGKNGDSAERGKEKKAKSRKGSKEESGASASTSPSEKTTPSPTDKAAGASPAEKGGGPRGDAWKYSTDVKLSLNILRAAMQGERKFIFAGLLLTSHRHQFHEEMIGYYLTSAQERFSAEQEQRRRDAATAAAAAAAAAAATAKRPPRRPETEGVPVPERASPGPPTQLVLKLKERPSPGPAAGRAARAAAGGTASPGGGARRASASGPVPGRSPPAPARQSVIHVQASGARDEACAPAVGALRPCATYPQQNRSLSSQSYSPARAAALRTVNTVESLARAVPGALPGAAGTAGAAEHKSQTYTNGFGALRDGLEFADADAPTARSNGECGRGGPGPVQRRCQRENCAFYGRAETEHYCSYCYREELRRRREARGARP
Summary of the method: as §1

UniProt Q9P2H5 = biological target: T3, UniProt Q9P2H5
T3 sequence (whole entry): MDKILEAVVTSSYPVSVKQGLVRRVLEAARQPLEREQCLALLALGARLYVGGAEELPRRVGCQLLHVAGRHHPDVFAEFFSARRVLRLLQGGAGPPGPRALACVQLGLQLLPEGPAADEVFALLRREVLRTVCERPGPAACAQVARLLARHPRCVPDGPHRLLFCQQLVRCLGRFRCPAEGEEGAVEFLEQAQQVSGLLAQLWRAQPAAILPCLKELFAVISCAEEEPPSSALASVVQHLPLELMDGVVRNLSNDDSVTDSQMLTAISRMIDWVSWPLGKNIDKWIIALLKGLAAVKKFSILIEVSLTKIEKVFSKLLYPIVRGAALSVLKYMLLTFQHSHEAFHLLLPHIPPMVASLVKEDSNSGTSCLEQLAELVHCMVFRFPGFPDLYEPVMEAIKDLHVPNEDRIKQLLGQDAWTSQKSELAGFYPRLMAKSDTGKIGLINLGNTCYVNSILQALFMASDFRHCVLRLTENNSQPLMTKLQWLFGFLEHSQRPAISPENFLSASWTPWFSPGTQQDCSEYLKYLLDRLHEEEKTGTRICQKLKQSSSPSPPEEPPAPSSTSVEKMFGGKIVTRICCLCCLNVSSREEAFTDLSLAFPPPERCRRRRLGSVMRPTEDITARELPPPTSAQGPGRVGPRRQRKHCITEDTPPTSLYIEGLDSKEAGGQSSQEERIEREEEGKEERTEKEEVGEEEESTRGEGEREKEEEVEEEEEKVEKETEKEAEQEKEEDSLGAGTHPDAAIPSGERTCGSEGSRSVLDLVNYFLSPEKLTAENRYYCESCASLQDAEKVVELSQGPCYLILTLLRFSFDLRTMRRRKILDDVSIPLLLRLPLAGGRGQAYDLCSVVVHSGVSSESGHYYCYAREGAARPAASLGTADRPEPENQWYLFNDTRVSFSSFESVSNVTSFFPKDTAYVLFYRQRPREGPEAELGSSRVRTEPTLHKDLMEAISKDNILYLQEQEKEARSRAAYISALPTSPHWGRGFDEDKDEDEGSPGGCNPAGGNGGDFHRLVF
Summary of the method: as §1

UniProt Q9UGI0 = biological target: T4, UniProt Q9UGI0
T4 sequence (whole entry): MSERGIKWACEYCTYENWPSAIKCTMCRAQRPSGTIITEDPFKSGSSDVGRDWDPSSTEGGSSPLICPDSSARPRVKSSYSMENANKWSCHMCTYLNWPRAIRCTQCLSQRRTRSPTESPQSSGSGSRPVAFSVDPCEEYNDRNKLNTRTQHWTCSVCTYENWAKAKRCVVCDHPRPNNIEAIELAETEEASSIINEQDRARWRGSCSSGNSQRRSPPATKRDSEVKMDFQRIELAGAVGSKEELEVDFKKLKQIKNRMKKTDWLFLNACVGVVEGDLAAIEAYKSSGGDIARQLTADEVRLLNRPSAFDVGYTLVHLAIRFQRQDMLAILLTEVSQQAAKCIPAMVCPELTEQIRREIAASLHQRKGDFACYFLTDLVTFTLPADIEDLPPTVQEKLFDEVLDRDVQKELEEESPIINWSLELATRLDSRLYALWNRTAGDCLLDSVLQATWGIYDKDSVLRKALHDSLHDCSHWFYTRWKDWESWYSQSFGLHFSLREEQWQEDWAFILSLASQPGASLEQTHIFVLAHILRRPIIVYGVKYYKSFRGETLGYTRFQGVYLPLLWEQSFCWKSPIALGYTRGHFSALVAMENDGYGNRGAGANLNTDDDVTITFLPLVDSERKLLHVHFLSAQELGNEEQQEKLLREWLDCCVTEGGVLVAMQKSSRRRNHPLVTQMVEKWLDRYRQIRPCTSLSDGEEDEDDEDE
Summary of the method: as §1

YOD1 = biological target: T5, YOD1 (UniProt Q5VVQ6)
T5 sequence (whole entry): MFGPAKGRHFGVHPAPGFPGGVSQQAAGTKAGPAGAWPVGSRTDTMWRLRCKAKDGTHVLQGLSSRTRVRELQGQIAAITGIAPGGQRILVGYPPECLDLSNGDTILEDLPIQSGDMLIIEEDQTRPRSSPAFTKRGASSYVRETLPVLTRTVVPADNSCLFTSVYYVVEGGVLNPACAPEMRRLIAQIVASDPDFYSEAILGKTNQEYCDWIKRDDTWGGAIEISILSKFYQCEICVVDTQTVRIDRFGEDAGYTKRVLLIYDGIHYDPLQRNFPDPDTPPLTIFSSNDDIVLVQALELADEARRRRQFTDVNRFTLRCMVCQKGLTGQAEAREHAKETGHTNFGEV
Summary of the method: as §1

Sequence of UniProt O00507 (O00507 whole entry, the tested form may be a part): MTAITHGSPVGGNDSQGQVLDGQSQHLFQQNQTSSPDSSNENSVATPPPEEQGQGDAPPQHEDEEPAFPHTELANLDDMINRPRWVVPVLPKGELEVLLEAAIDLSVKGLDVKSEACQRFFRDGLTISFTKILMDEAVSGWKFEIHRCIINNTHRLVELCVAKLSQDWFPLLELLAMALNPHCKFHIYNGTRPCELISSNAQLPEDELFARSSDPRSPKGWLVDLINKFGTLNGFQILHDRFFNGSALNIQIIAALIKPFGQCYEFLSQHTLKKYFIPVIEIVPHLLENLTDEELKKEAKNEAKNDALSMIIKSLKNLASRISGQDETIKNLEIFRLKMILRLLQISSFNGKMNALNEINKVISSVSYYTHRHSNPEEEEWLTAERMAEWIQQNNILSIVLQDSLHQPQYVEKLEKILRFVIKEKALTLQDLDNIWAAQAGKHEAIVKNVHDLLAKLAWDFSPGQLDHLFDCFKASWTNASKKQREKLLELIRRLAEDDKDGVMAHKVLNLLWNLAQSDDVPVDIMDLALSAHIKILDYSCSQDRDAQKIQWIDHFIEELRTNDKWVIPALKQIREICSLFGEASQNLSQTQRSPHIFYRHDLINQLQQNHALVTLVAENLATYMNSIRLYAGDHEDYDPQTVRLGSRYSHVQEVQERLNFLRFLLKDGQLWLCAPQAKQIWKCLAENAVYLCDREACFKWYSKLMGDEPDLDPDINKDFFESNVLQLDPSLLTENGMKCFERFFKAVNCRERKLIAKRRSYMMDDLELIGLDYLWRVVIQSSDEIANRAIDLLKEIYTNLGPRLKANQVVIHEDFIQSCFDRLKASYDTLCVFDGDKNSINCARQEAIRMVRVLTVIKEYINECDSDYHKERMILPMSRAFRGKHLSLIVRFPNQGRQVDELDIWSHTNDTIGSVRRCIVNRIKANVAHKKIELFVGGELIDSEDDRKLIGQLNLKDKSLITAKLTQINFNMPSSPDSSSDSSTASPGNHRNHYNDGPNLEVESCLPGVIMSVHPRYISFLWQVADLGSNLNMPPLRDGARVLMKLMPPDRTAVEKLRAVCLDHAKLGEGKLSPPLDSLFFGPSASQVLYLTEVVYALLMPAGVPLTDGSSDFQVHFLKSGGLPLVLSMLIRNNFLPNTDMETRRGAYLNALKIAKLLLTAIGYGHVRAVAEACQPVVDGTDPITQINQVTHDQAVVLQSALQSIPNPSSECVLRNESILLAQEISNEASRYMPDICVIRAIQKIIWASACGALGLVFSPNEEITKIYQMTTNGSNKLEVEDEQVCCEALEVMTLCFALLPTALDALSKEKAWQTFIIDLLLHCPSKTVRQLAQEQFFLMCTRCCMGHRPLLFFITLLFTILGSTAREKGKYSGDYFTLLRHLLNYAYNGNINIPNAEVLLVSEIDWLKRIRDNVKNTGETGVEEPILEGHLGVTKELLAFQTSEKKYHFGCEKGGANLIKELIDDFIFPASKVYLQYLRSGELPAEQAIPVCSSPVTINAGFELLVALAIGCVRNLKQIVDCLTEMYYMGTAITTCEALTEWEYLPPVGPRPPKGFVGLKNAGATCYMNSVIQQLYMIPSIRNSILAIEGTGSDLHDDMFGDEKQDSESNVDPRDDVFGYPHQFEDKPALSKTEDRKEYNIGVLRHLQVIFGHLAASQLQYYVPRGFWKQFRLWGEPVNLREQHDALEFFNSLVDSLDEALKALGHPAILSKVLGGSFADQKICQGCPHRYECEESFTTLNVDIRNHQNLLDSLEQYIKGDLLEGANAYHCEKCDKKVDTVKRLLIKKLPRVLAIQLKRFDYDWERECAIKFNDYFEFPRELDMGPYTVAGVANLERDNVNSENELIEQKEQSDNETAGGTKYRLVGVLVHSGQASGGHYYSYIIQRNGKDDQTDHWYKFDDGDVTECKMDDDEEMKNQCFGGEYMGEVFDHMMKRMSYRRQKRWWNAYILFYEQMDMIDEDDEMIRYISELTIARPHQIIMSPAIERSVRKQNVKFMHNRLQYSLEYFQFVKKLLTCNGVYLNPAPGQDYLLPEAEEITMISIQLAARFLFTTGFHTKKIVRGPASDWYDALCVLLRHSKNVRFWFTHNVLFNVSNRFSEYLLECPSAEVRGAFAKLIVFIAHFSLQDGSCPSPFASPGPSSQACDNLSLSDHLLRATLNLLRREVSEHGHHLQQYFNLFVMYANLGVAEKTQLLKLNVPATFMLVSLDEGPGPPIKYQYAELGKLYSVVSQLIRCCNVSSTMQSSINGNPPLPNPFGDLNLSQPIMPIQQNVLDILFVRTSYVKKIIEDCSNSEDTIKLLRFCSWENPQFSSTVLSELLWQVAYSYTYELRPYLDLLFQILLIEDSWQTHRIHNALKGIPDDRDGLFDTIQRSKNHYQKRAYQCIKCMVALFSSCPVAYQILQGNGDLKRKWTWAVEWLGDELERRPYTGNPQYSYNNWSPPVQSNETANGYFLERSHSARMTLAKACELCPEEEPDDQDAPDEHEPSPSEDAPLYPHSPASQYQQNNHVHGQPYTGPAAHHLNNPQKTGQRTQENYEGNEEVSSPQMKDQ
Sequence of UniProt P51784 (P51784 whole entry): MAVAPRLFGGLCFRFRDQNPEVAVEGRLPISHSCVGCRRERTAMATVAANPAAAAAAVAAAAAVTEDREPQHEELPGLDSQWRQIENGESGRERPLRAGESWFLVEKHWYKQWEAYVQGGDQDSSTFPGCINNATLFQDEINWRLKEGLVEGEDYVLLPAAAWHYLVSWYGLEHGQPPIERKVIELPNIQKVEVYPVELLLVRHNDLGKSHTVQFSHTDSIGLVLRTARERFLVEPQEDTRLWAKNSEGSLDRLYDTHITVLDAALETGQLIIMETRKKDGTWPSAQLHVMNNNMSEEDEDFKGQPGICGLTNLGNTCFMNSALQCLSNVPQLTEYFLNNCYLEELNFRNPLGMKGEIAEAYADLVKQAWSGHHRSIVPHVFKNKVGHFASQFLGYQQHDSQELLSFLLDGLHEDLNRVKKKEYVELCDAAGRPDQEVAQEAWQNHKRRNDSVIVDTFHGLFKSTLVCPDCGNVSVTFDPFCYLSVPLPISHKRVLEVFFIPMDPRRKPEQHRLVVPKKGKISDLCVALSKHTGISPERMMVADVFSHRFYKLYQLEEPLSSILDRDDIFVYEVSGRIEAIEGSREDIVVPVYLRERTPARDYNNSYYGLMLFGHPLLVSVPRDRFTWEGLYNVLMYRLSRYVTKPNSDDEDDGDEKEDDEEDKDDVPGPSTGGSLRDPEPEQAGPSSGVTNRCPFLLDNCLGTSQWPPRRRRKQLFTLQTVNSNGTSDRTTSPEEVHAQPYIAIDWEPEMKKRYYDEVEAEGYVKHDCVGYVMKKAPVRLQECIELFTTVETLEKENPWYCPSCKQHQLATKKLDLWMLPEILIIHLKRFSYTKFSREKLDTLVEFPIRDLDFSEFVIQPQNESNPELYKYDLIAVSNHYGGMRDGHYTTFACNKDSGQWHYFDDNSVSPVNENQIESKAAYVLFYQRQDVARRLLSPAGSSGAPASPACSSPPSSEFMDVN

| Structure (SMILES) | log2 ratio of Biotin-Ahx-Ub-VS probe labelling (UniProt O00507) | log2 ratio of Biotin-Ahx-Ub-VS probe labelling (UniProt P51784) | log2 ratio of Biotin-Ahx-Ub-VS probe labelling (UniProt Q5T2D3) | log2 ratio of Biotin-Ahx-Ub-VS probe labelling (UniProt Q8TE49) | log2 ratio of Biotin-Ahx-Ub-VS probe labelling (UniProt Q9P2H5) | log2 ratio of Biotin-Ahx-Ub-VS probe labelling (UniProt Q9UGI0) | log2 ratio of Biotin-Ahx-Ub-VS probe labelling (YOD1) |
| --- | --- | --- | --- | --- | --- | --- | --- |
| Cc1ccc(CN(C)C(=O)CCl)o1 | 0.383 | 0.146 | -0.109 | -0.671 | -0.321 | -0.57 | 0.384 |
| O=C(CCl)Nc1cccc(NC(=O)c2ccccc2)c1 | 0.236 | 0.295 | 0.263 | -0.0536 | -0.23 | 0.0168 | 0.288 |
| CCN1C(=O)C2CN(C(=O)CCl)CCN2C1=O (configuration not stated) | 0.428 | 0.0433 | -0.0669 | -0.958 | -0.223 | 0.112 | 0.177 |
| Cc1ccc(C)c(Oc2ccc(CNC(=O)CCl)cn2)c1.Cl | -0.379 | -0.367 | -0.187 | -0.677 | -0.375 | -0.886 | -0.149 |
| Cl.O=C(CCl)NCCc1ncc(F)cc1F | 0.000732 | -0.132 | -0.431 | -0.85 | -0.675 | -0.786 | -0.195 |
| O=C(CCl)NC(Cn1ccccc1=O)c1ccccc1 (configuration not stated) | 0.0241 | 0.0376 | 0.0727 | -0.0581 | 0.148 | -0.146 | 0.00589 |
| O=C(CCl)N1CCC(C(=O)N2CCCCCC2)CC1 | 0.0804 | 0.0166 | -0.255 | -0.488 | -0.287 | -0.0376 | 0.016 |
| Cl.Cn1ncc2c1CC(NC(=O)CCl)CC2 (configuration not stated) | 0.311 | 0.0472 | -0.0643 | -0.377 | -0.257 | -0.162 | 0.181 |
| CC(NC(=O)CCl)c1csc(-c2ccccc2)n1.Cl (configuration not stated) | -0.472 | -0.138 | -0.671 | -1.08 (active) | -0.482 | -0.494 | -0.459 |
| Cl.O=C(CCl)NCc1cc2c(nc1O)CCCC2 | -0.0624 | 0.0791 | -0.333 | -0.515 | -0.244 | -0.421 | -0.158 |
| Cc1nnc(C(NC(=O)CCl)c2ccccc2)n1C (configuration not stated) | 1.12 | 0.68 | 0.343 | 0.469 | 0.372 | 0.693 | 0.747 |
